SNCA expr inhib – inhibitors of alpha-synuclein (SNCA) gene expression; hit rate 0.17% among 140,000; HEK-293 SNCA-luciferase knock-in, luminescence, 24 h; AID 1671194; Potency, µM (series often up to 57.2 µM), most hits filed as inhibitors; also: nearly all actives have a fitted effect of over 45% in size
hNpr1 antagonist – antagonists of human natriuretic peptide receptor Npr1. P16066. HEK293 hNpr1 GloSensor cGMP, ANP-stimulated luminescence. Potency, µM (titrated, usually from 46.3 µM), actives largely listed as inhibitors. hit rate 1.6% among 76,000. AID 1347048; calls by dose curve; also: nearly all actives have a fitted effect of over 60% in size
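Compound pre-incubated 30 min at room temperature on GloSensor-loaded HEK293 cells stably carrying hNpr1 and the pGS-40F cGMP biosensor. Stimulation uses hNppA at 0.1 nM final; luminescence is taken at baseline and 20 min post-agonist.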
HEK cytotox – kills HEK 293 cells | Potency, µM (series often up to 115 µM), most hits filed as inhibitors | AID 1345083 | hit rate 6.6% among 94,000 | HEK 293 viability, ATP luminescence (CellTiter-Glo), 48-72 h; also: nearly all actives have a fitted effect of over 60% in size
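Cells seeded first (HEK 293, 250 cells/well), then compound added by pintool. Incubation ran 48 or 72 hr at 37 degree Celsius. CellTiter-Glo was added and luminescence imaged after 10 min at room temperature.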
SNCA viab count – counter-screen for SNCA expression inhibitors: cell viability | HEK-293-SNCA-luc viability, GF-AFC fluorescence, 24 h | Potency, µM (top dose mostly 57.1 µM), hits mostly cytotoxic | hit rate 0.12% among 150,000; also: nearly all actives have a fitted effect of over 30% in size
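Cytotoxicity counterscreen: after 24 h compound treatment of genome-edited SNCA-luciferase HEK-293 cells, live-cell protease substrate GF-AFC read by fluorescence after 30 min; activity scaled between DMSO (0%) and medium-only (-100%), curves Hill-fitted.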
FLuc inh – blocks purified firefly luciferase enzyme activity | AID 1347043 | purified P. pyralis luciferase, luminescence, biochemical | Potency, µM (titrated, usually from 115 µM), usual class: inhibitors | P08659 | hit rate 2.5% among 76,000; also: nearly all actives have a fitted effect of over 65% in size
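Purified P. pyralis luciferase (10nM final) in 50mM Tris acetate pH 7.5, 10mM Mg acetate, 0.01% Tween-20, 0.05% BSA with 10uM D-luciferin and 10uM ATP. Compounds titrated qHTS. Luminescence imaged on CCD.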
3T3 cytotox – cytotoxic compounds in NIH 3T3 cells; NIH 3T3 viability, CellTiter-Glo ATP luminescence, 48-72 h; Potency, µM (doses to about 96.7 µM), most hits filed as inhibitors; hit rate 4.3% among 94,000; also: nearly all actives have a fitted effect of over 55% in size
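First NIH 3T3 cells are plated at 400 cells/well; next compound is pinned in; then plates incubate 48 or 72 hr at 37 °C; finally CellTiter-Glo is added and luminescence read after 10 min.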
Numbers stand for hits; [ ] = remark or other dose. Sampled rows, rich in hits. Any-hit rate of the full collection: about 7.2%. Unless noted, calls follow the shape of the dose curve; as a rule, active = well fitted curve in the direction sought with a large enough effect; inconclusive = small, poorly fitted or top-dose-only effect, or another doubt; inactive = no such curve, though single readings can be large; an effect the other way counts as inactive or inconclusive.

What do the screens show for `CC(C)c1cc(C(=O)N[C@@H]2COCC[C@@H]2Oc2cccc(F)c2)nc(N)n1`?
SNCA expr inhib: inactive; hNpr1 antagonist: inactive; HEK cytotox: inconclusive; SNCA viab count: inactive; FLuc inh: inactive; 3T3 cytotox: inactive

How did Cc1noc([C@@H]2CN(C(=O)CN3CCCCCC3)C[C@H]2CO)n1 do in these assays?
SNCA expr inhib: inactive; hNpr1 antagonist: inactive; HEK cytotox: inactive; SNCA viab count: inactive; FLuc inh: inactive; 3T3 cytotox: inactive

Results for Cn1cc(CN2Cc3c(cc(N4CCOCC4)nc3-c3cccc(F)c3)C2=O)cn1 ?
SNCA expr inhib: inactive; hNpr1 antagonist: inactive; HEK cytotox: 89µM; SNCA viab count: inactive; FLuc inh: inactive; 3T3 cytotox: inconclusive

Results for Cc1ncc(CC(=O)NCC2CCN(c3cnn(C)c(=O)c3)C2)c(=O)[nH]1 (stereo unspecified) ?
SNCA expr inhib: inactive; hNpr1 antagonist: inactive; HEK cytotox: inactive; SNCA viab count: inactive; FLuc inh: inactive; 3T3 cytotox: inactive

What do the screens show for `CC(=O)NC1CCN(Cc2cccc(-c3cccc(C)c3)c2)CC1`?
SNCA expr inhib: inactive; HEK cytotox: inconclusive; SNCA viab count: inactive; 3T3 cytotox: 100µM

What do the screens show for `COc1ccc(C2=NOC3(CCN(Cc4ccc(F)cc4)C3)C2)cc1` (stereo unspecified)?
SNCA expr inhib: inactive; hNpr1 antagonist: inconclusive; HEK cytotox: 79µM; SNCA viab count: inactive; FLuc inh: inactive; 3T3 cytotox: inconclusive

What do the screens show for `Cc1nc(-c2ccc(Cl)cc2)sc1CCNC(=O)C(=O)Nc1ccc(F)cc1F`?
SNCA expr inhib: inactive; SNCA viab count: inactive

What do the screens show for `CCc1ccc(CNC(=O)C2CCN(C(=O)c3ncn4c3COC(c3ccccc3)C4)CC2)cc1` (stereo unspecified)?
SNCA expr inhib: inactive; hNpr1 antagonist: inactive; HEK cytotox: inactive; SNCA viab count: inactive; FLuc inh: 35µM; 3T3 cytotox: inactive

What do the screens show for `O=C(CSc1nccn1Cc1ccco1)Nc1ccc(F)cc1`?
SNCA expr inhib: inactive; SNCA viab count: inactive

How did CCN(C)C(=O)C(C)N1CCc2onc(-c3ccc(-c4ccccc4)cc3)c2C1 (stereo unspecified) do in these assays?
SNCA expr inhib: inactive; hNpr1 antagonist: inconclusive; HEK cytotox: inconclusive; SNCA viab count: inactive; FLuc inh: 20µM; 3T3 cytotox: inconclusive

How did O=C([C@@H]1C[C@@H](O)[C@H](O)[C@@H]2NC(=S)N(c3ccc(Cl)cc3)[C@@H]21)N1CCCCC1 do in these assays?
SNCA expr inhib: inactive; hNpr1 antagonist: inactive; HEK cytotox: inactive; SNCA viab count: inactive; FLuc inh: 50µM; 3T3 cytotox: inactive

Results for CN[C@@H]1C[C@H]2O[C@@](C)([C@H]1OC)n1c3ccccc3c3c4c(c5c6ccccc6n2c5c31)C(=O)N[C@H]4O ?
SNCA expr inhib: 4.29µM; SNCA viab count: inconclusive

What do the screens show for `CCCN1CCN(C(=O)CN2CC3CC(C2)[C@H]2CCCC(=O)N2C3)CC1` (stereo partly specified)?
SNCA expr inhib: inactive; hNpr1 antagonist: inactive; HEK cytotox: inactive; SNCA viab count: inactive; FLuc inh: inactive; 3T3 cytotox: inactive

How did CC(C)c1ccc(C(=O)N2CCC(Oc3ccc(C(=O)N(C)C)cn3)CC2)cc1 do in these assays?
SNCA expr inhib: inactive; hNpr1 antagonist: inactive; HEK cytotox: inconclusive; SNCA viab count: inactive; FLuc inh: inactive; 3T3 cytotox: inactive

What do the screens show for `Cc1cc(C)cc(-c2ccc(CN3CCCC(NC(=O)N(C)C)C3)cc2)c1` (stereo unspecified)?
SNCA expr inhib: inactive; HEK cytotox: 31.6µM; SNCA viab count: inactive; 3T3 cytotox: inconclusive

How did COc1ccc(-c2ccc3ncc(Nc4cnccn4)n3n2)cc1OC do in these assays?
SNCA expr inhib: inactive; hNpr1 antagonist: inactive; HEK cytotox: inconclusive; SNCA viab count: inactive; FLuc inh: inactive; 3T3 cytotox: 25.1µM

Results for CCc1noc(CN2CCOc3c(O)cc(-c4ccccc4C)cc3C2)n1 ?
SNCA expr inhib: inactive; hNpr1 antagonist: inactive; HEK cytotox: inconclusive; SNCA viab count: inactive; FLuc inh: inactive; 3T3 cytotox: inconclusive

What do the screens show for `O=C(NC1CCN(c2cc(-c3ccc(Cl)cc3)[nH]n2)C1)c1ccc2c(c1)OCO2` (stereo unspecified)?
SNCA expr inhib: inactive; hNpr1 antagonist: inactive; HEK cytotox: inconclusive; SNCA viab count: inactive; FLuc inh: inactive; 3T3 cytotox: inconclusive

What do the screens show for `COc1cccc(C(=O)NC2CCCN(Cc3cccc(-c4ccc(C)c(Cl)c4)c3)C2)c1` (stereo unspecified)?
SNCA expr inhib: inactive; HEK cytotox: inactive; SNCA viab count: inactive; 3T3 cytotox: inactive

Results for O=C(NCC1CCCO1)C1CCN(C(=O)c2ncn3c2COC(c2ccc(F)cc2)C3)CC1 (stereo unspecified) ?
SNCA expr inhib: inactive; hNpr1 antagonist: inactive; HEK cytotox: inactive; SNCA viab count: inactive; FLuc inh: 40µM; 3T3 cytotox: inactive

Results for Cc1cc(F)ccc1OC1CN(Cc2ccc(C(F)(F)F)cc2)C1 ?
SNCA expr inhib: inactive; hNpr1 antagonist: inactive; HEK cytotox: 100µM; SNCA viab count: inactive; FLuc inh: inactive; 3T3 cytotox: inconclusive

What do the screens show for `O=C1Cc2c(-c3ccccc3)n[nH]c2CN1CCOc1ccccc1`?
SNCA expr inhib: inactive; hNpr1 antagonist: 13µM; HEK cytotox: inactive; SNCA viab count: inactive; FLuc inh: inconclusive; 3T3 cytotox: inconclusive

How did C[S+](=O)([O-])N1CCN(Cc2ccccc2-c2cccnc2)CC1 do in these assays?
SNCA expr inhib: inactive; HEK cytotox: inconclusive; SNCA viab count: inactive[12.5 µM]; 3T3 cytotox: inactive

Results for COCc1nnc2n1CCC(NC(=O)CCn1cccn1)CC2 (stereo unspecified) ?
SNCA expr inhib: inactive; hNpr1 antagonist: inactive; HEK cytotox: inactive; SNCA viab count: inactive; FLuc inh: inactive; 3T3 cytotox: inactive

What do the screens show for `CCOCCCNC(=O)N1CC(Oc2ccc(-c3nc(-c4ccccc4)no3)cc2)C1`?
SNCA expr inhib: inactive; hNpr1 antagonist: 0.562µM; HEK cytotox: inconclusive; SNCA viab count: inactive; FLuc inh: inconclusive; 3T3 cytotox: inactive

What do the screens show for `O=C1c2cnc(-c3ccc(CO)cc3)nc2OCCN1c1cccc(C(F)(F)F)c1`?
SNCA expr inhib: inactive; hNpr1 antagonist: inactive; HEK cytotox: inconclusive; SNCA viab count: inactive; FLuc inh: inconclusive; 3T3 cytotox: inconclusive

What do the screens show for `COCCOC1CCOC2(CCN(C(=O)COc3ccc(F)cc3)CC2)C1` (stereo unspecified)?
SNCA expr inhib: inactive; hNpr1 antagonist: inactive; HEK cytotox: inactive; SNCA viab count: inactive[12.5 µM]; FLuc inh: inactive; 3T3 cytotox: inactive

Results for CCCCNC(=O)c1cccc(CN2C(=O)CC(c3ccccc3C)C(C(=O)OCC)=C2C)c1 (stereo unspecified) ?
SNCA expr inhib: inactive; hNpr1 antagonist: inactive; HEK cytotox: inconclusive; SNCA viab count: inactive; FLuc inh: inactive; 3T3 cytotox: inconclusive

What do the screens show for `O=c1n(-c2ccc(Cl)cc2)nc2n1CCN(Cc1ccc(F)cc1)C2`?
SNCA expr inhib: inactive; HEK cytotox: 40µM; SNCA viab count: inactive; 3T3 cytotox: 28µM

Results for CN1CCN(c2ccc(-c3cc4c(ccn4C)c(C(=O)NCC4CCOCC4)n3)cc2)CC1 ?
SNCA expr inhib: inactive; hNpr1 antagonist: inactive; HEK cytotox: inconclusive; SNCA viab count: inactive; FLuc inh: 35µM; 3T3 cytotox: 20µM

Compound activity deposited in PubChem by National Center for Advancing Translational Sciences (NCATS).
